Records with an inconclusive call do not appear. Activity calls are given as the source filed them. How the source made its calls, unless noted: active means hit-call score of the fitted dose curve at least 0.9, where 1 is the maximum; inactive means score below 0.9.

One may read the AC50 as the concentration giving half of the maximal activity seen.

The nature of test [1]: ATG_AP_2_CIS: Attagene CIS-FACTORIAL HepG2 Assay for human Activator Protein 2 (AP-2) (AID 2282932). The note with it: HepG2 AP-2 cis-reporter, Attagene transcription factor profiling; actives raise or lower the signal. The method, boiled down: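 Transiently transfected HepG2 cells are exposed to chemical for 24 h. Reporter transcripts are then measured as fluorescence following RT-PCR and capillary separation, and gain- or loss-of-signal is fitted relative to DMSO.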

The target in test [2] is Transcription factor E2F1 (Homo sapiens) (UniProt Q01094). Nature of the test: ATG_E2F_CIS: Attagene CIS-FACTORIAL HepG2 Assay for human E2F Transcription Factor 1 (AID 2282935). The settings on record: HepG2 Attagene cis-reporter, E2F reporter RNA transcripts; actives raise or lower the signal. The procedure, abridged:
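Fluorescent RT-PCR products, digested with HpaI for 2 h at 37 C, are separated by capillary electrophoresis. Source RNA comes from transfected HepG2 cultures treated for 24 h.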

The nature of test [3]: ATG_M_61_CIS: Attagene CIS-FACTORIAL HepG2 Assay for M61 Transcription Factor (Internal Marker) (AID 2282937). The settings on record: HepG2 Attagene CIS-FACTORIAL M61 internal marker reporter; actives raise or lower the signal. The method, boiled down:
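Using transiently transfected HepG2 liver cells, reporter transcript levels were assessed 24 h post-dosing by RT-PCR and capillary electrophoresis. Changes in either direction were fitted relative to DMSO controls.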

Test [4] is described as follows: ATG_Ets_CIS: Attagene CIS-FACTORIAL HepG2 Assay for human Erythroblast Transformation Specific (ETS) (AID 2282941). The note with it: HepG2 ETS cis-reporter transcription, actives raise or lower the signal. The method, boiled down:
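Multiplexed reporter transcript profiling: HepG2, 24 h treatment, total RNA to cDNA, PCR, 6-FAM labelling, HpaI cut, capillary electrophoresis. Gain- or loss-of-signal fitted against DMSO.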

For test [5], the target named is Hepatocyte nuclear factor 3-beta (Homo sapiens) (UniProt Q9Y261). Briefly: ATG_FoxA2_CIS: Attagene CIS-FACTORIAL HepG2 Assay for human Forkhead box A2 (FOXA2) (AID 2282942). The settings on record: HepG2 cis-reporter transcription factor activity, 24 h; actives raise or lower the signal. The method, boiled down: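 Fluorescence signal of reporter cDNA fragments, separated by capillary electrophoresis, reflects endogenous transcription factor activity in transfected HepG2 after 24 h. Both increases and decreases fitted against DMSO.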

A short description of test [6]: ATG_FoxO_CIS: Attagene CIS-FACTORIAL HepG2 Assay for human Forkhead box O (FoxO) (AID 2282943). The settings on record: HepG2 Attagene cis-reporter, FoxO element, mRNA; actives raise or lower the signal. The procedure, abridged: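 Endogenous transcription factor activity read from multiplexed cis-promoter reporter transcripts in transiently transfected HepG2, 24 h after dosing. Reporter RNA measured via RT-PCR plus capillary electrophoresis of FAM-labeled products; gain or loss relative to DMSO.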

In test [7] the target is Hypoxia-inducible factor 1-alpha (Homo sapiens) (UniProt Q16665). Briefly: ATG_HIF1a_CIS: Attagene CIS-FACTORIAL HepG2 Assay for human Hypoxia Inducible Factor 1 (HIF1A) (AID 2282951). The settings on record: HepG2 Attagene cis-factorial HIF1a reporter transcription; actives raise or lower the signal. The procedure, abridged: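 Endogenous-TF cis reporter readout, human HepG2 cells, 24 h incubation; mRNA detected via RT-PCR and capillary electrophoresis fluorescence; DMSO-normalised bidirectional fitting.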

Test [8] is described as follows: ATG_RORE_CIS: Attagene CIS-FACTORIAL HepG2 Assay for human RAR-related Orphan Receptor Element (RORE) (AID 2282959). The note with it: HepG2 Attagene cis-factorial RORE reporter, mRNA; actives raise or lower the signal. The procedure, abridged:
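Measured here: transcript induction of a cis-regulated reporter in HepG2 cells transiently transfected via FuGene 6. After 24 h, RNA was processed by RT-PCR and fluorescent capillary electrophoresis; DMSO defined baseline activity.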

A short description of test [9]: ATG_TGFb_CIS: Attagene CIS-FACTORIAL HepG2 Assay for human Transforming Growth Factor (TGF) (AID 2282967). The note with it: HepG2 Attagene CIS TGFb reporter, mRNA transcription; actives raise or lower the signal. The procedure, abridged: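 Readout: fluorescently labeled reporter cDNA fragments resolved by capillary electrophoresis after RT-PCR. Transfected HepG2 cells dosed for 24 h; endogenous TF activity at TGFB1-linked cis element; gain or loss fitted relative to DMSO.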

Test [10] is described as follows: ATG_VDRE_CIS: Attagene CIS-FACTORIAL HepG2 Assay for human Vitamin D Receptor Element (VDRE) (AID 2282968). The settings on record: HepG2 VDRE cis-reporter transcription, actives raise or lower the signal. The procedure, abridged:
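Measures endogenous factor activity through cis-element-driven reporter transcripts in transiently transfected HepG2. Cells are treated 24 h; reporter mRNA is quantified by RT-PCR and capillary electrophoresis; fitting is bidirectional.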

For test [11], the target named is Transcriptional activator Myb (Homo sapiens) (UniProt P10242). Briefly: ATG_Myb_CIS: Attagene CIS-FACTORIAL HepG2 Assay for human Myeloblastosis (Myb) Proto-Oncogene Transcription Factor (AID 2282986). The note with it: HepG2 Attagene CIS-FACTORIAL Myb reporter transcription; actives raise or lower the signal. The method, boiled down:
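Multiplexed cis-reporter system in HepG2: transient transfection, 24 h treatment, mRNA readout by RT-PCR and capillary electrophoresis. Both increases and decreases are scored versus DMSO negative control.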

Test [12] deals with Nuclear respiratory factor 1 (Homo sapiens) (UniProt Q16656). Nature of the test: ATG_NRF1_CIS: Attagene CIS-FACTORIAL HepG2 Assay for human Nuclear Respiratory Factor 1 (NRF1) Orphan Gene (AID 2282987). The note with it: HepG2 NRF1 cis-element reporter, Attagene multiplex; actives raise or lower the signal. The procedure, abridged:
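Endogenous factor activity was captured via cis-element-driven reporter transcripts in HepG2 cells. Following 24 h chemical treatment, transcripts were quantified by RT-PCR and capillary electrophoresis.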

Test [13] in a line: ATG_NFI_CIS: Attagene CIS-FACTORIAL HepG2 Assay for human Nuclear Factor I (NFI) (AID 2282989). The note with it: HepG2 cis-regulatory reporter, NFI response element transcription; actives raise or lower the signal. The procedure, abridged:
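Read-out: reporter mRNA via RT-PCR plus capillary electrophoresis with fluorescence detection. Transiently transfected HepG2 (endogenous TF activity on cis promoters), 24 h compound exposure; gain or loss of signal fitted against DMSO.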

The target of test [14] is Myc proto-oncogene protein (Homo sapiens) (UniProt P01106). Nature of the test: ATG_Myc_CIS: Attagene CIS-FACTORIAL HepG2 Assay for human Myelocytomatosis (Myc) Proto-Oncogene Transcription Factor (AID 2282990). The note with it: HepG2, Attagene cis-reporter transcription factor activity; actives raise or lower the signal. The procedure, abridged:
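After 24 h chemical treatment of HepG2 cells carrying multiplexed cis-regulated reporter constructs, reporter transcripts quantified by RT-PCR and capillary electrophoresis of fluorescent fragments. Gain or loss fitted against DMSO baseline.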

For test [15], the target named is Cellular tumor antigen p53 (Homo sapiens) (UniProt P04637). Nature of the test: ATG_p53_CIS: Attagene CIS-FACTORIAL HepG2 Assay for human p53 Transcription Factor (AID 2282994). The settings on record: HepG2 p53 cis-element reporter, Attagene mRNA; actives raise or lower the signal. The procedure, abridged: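 Transiently transfected HepG2 (multiple cis reporter transcription units); exposure 24 h; reporter RNA via RT-PCR, 6-FAM extension, 2 h HpaI digest at 37 C, CE detection; DMSO baseline.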

In test [16] the target is Nuclear receptor subfamily 1 group I member 2 (Homo sapiens) (UniProt O75469). Briefly: ATG_PXR_TRANS: Attagene TRANS-FACTORIAL HepG2 Assay for human Pregnane X Receptor (PXR) (AID 2283008; active means hit-call score of the fitted dose curve at least 0.9, where 1 is the maximum). The method, boiled down:
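Transient HepG2 transfectants carrying multiplexed reporter transcription units; PXR activity read through a Gal4 chimera. 24 h exposure. RT-PCR/CE fluorescence; upward curve fit referenced to DMSO.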

Test [17] is described as follows: ATG_XTT_Cytotoxicity: Cytotoxicity Assessment in the Attagene TRANS-FACTORIAL HepG2 Assay (AID 2283584; active means hit-call score of the fitted dose curve at least 0.9, where 1 is the maximum). The procedure, abridged:
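HepG2 cells transiently transfected with GAL4-UAS multiple reporter units, dosed 24 h; cytotoxicity read by XTT as loss of signal versus DMSO baseline.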

The target of test [18] is Cellular tumor antigen p53 (Homo sapiens) (UniProt P04637). Briefly: TOX21_p53_BLA_p2_ratio: Tox21 HCT-116 p53 Agonism Beta-lactamase Assay, Ratio, Phase 2 (AID 2283592; active means hit-call score of the fitted dose curve at least 0.9, where 1 is the maximum). The procedure, abridged: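 First, HCT116 reporter cells settle for 5 h at 37C. Next, DMSO compound solutions are pinned in (217-fold dilution) and left 16 h. Finally, CCF4-AM substrate is loaded 2 h at room temperature and the 460/530 nm ratio read.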

The target of test [19] is X-box-binding protein 1 (Homo sapiens) (UniProt P17861). Nature of the test: ATG_Xbp1_CIS: Attagene CIS-FACTORIAL HepG2 Assay for human X-box Binding Protein 1 (XBP1) (AID 2282972). The note with it: HepG2 XBP1 cis-element reporter, Attagene multiplex; actives raise or lower the signal. The procedure, abridged: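 Human hepatoma HepG2, cis-element reporter system, 24 h treatment; mRNA quantified by RT-PCR/CE fluorescence; fit relative to DMSO.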

A short description of test [20]: ATG_EGR_CIS: Attagene CIS-FACTORIAL HepG2 Assay for human Early Growth Response 1 (EGR1) (AID 2282938). The note with it: HepG2 Attagene CIS-FACTORIAL EGR reporter mRNA; actives raise or lower the signal. The procedure, abridged:
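Fluorescent capillary-electrophoresis signal of reporter cDNA fragments serves as read-out. HepG2 cells bear transiently transfected cis-promoter reporter units and are exposed 24 h; gain- or loss-of-signal is fitted against DMSO.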

Sequence of Hepatocyte nuclear factor 3-beta (Homo sapiens) (Q9Y261 whole entry, looked up, the tested form may be a part): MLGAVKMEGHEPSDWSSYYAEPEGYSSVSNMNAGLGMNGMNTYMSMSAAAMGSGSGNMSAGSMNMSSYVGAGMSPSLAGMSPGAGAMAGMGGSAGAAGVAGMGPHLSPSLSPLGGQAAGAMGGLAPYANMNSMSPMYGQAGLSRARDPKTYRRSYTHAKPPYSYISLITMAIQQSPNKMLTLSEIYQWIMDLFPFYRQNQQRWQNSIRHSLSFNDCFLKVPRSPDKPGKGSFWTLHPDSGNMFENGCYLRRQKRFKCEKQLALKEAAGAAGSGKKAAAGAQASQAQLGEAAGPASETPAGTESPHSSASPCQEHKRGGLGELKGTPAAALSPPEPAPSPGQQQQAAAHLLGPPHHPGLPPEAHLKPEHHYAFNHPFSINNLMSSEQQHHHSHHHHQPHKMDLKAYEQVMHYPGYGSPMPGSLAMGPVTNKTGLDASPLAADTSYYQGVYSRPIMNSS
Sequence of Cellular tumor antigen p53 (Homo sapiens) (P04637 whole entry, looked up): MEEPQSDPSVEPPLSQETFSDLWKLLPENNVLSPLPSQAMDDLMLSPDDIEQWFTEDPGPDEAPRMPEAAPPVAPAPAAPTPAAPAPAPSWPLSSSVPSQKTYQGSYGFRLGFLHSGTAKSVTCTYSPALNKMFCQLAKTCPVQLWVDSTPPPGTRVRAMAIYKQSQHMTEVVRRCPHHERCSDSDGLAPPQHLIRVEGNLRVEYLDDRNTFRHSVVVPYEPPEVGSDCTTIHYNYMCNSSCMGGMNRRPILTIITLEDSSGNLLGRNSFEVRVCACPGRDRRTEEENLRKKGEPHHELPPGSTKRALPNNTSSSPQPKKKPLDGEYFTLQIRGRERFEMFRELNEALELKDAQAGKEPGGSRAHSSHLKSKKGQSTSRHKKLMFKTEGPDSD
Sequence of Transcriptional activator Myb (Homo sapiens) (P10242 whole entry, looked up): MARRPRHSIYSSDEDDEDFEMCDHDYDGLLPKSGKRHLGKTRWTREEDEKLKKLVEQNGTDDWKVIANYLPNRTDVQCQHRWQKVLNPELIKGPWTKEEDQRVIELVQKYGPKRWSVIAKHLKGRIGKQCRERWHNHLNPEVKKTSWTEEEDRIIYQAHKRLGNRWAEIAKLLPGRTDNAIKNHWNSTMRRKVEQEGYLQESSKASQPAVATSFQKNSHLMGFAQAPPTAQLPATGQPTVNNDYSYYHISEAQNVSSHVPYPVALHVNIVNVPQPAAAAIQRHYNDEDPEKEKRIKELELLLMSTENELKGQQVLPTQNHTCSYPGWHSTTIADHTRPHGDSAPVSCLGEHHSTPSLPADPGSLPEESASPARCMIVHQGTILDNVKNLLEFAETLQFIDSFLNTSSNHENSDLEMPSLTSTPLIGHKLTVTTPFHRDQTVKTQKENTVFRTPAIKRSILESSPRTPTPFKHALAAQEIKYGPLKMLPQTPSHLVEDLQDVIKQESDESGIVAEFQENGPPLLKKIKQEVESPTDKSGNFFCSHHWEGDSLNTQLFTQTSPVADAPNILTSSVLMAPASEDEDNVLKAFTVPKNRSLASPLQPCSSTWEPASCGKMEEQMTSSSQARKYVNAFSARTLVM
Sequence of Myc proto-oncogene protein (Homo sapiens) (P01106 whole entry, looked up, the tested form may be a part): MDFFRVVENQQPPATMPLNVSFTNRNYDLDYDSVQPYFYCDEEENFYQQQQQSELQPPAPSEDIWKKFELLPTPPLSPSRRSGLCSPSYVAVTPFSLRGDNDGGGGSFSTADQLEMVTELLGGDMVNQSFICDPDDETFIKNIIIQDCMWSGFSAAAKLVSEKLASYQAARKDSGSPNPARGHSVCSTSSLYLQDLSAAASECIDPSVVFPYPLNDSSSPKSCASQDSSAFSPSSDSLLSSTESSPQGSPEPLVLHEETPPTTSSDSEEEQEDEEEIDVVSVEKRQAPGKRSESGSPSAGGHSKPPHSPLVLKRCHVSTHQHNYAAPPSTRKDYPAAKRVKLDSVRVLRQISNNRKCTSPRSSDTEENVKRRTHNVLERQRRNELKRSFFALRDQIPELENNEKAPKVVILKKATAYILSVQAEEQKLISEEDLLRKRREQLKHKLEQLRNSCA
Sequence of Nuclear respiratory factor 1 (Homo sapiens) (Q16656 whole entry, looked up): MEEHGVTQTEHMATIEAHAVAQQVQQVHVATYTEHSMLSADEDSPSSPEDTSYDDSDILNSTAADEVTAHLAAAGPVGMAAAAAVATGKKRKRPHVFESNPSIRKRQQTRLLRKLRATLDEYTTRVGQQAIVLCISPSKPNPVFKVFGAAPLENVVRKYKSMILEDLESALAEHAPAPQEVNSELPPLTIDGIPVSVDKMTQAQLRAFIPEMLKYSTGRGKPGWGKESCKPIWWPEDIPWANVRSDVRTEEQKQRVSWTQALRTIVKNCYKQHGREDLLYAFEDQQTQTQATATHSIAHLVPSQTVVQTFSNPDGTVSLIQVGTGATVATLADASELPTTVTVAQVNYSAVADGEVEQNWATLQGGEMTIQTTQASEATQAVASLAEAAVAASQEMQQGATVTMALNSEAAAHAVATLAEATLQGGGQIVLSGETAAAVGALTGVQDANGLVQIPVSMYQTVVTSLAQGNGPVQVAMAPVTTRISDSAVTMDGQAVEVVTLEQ
Sequence of Transcription factor E2F1 (Homo sapiens) (Q01094 whole entry, looked up): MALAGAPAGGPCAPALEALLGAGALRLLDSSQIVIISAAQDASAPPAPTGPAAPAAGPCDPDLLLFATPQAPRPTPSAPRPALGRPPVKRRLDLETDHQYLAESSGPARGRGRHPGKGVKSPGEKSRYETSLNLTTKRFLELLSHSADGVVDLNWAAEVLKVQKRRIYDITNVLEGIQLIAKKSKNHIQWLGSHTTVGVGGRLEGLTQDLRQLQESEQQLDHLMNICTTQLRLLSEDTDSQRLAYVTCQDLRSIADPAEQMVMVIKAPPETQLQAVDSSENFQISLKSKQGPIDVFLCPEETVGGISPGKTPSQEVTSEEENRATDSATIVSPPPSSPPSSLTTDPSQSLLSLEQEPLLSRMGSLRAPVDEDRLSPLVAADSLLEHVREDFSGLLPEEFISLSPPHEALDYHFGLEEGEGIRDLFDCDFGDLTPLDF
Sequence of Nuclear receptor subfamily 1 group I member 2 (Homo sapiens) (O75469 whole entry, looked up, the tested form may be a part): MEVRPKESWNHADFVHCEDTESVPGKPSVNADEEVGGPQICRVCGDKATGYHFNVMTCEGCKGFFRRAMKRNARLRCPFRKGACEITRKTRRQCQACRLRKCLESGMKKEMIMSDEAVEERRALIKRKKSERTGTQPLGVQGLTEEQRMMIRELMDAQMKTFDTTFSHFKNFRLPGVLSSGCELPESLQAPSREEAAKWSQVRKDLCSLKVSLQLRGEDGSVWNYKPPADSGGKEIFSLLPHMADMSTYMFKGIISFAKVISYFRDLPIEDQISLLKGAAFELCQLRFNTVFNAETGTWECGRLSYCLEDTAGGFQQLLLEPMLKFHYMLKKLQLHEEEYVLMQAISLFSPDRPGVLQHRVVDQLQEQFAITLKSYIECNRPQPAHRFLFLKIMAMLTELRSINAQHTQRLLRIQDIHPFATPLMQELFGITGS
Sequence of Hypoxia-inducible factor 1-alpha (Homo sapiens) (Q16665 whole entry, looked up): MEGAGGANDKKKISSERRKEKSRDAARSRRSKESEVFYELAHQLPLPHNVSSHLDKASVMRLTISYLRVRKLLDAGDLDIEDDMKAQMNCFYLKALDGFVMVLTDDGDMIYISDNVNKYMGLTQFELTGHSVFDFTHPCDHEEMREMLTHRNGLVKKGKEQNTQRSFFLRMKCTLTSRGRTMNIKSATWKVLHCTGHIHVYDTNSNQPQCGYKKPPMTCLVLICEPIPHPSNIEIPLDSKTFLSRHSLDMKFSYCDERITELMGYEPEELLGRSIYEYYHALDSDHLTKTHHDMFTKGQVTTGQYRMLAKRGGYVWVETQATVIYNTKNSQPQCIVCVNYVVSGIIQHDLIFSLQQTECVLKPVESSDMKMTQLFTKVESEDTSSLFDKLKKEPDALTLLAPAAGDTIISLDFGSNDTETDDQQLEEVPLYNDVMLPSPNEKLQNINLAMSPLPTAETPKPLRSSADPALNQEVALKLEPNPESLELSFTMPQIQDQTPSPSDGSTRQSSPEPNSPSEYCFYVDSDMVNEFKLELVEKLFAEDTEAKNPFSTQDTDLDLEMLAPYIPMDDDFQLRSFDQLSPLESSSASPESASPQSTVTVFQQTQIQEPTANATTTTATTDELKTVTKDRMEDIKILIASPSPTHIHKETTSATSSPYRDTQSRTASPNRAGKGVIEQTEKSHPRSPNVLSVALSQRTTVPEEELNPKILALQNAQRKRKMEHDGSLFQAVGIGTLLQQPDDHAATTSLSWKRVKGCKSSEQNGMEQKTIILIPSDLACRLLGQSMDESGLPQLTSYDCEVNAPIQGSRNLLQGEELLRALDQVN
Sequence of X-box-binding protein 1 (Homo sapiens) (P17861 whole entry, looked up): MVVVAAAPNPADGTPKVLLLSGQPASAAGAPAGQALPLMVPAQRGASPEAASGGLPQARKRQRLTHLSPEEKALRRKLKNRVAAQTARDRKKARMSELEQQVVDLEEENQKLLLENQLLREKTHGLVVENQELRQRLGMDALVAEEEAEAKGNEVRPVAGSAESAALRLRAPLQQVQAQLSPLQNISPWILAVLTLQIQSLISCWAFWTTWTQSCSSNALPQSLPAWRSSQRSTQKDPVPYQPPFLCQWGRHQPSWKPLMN

For `NC(=O)c1ccc([N+](=O)[O-])cc1Cl`, the outcome in test [1], in test [2], in test [3], in test [4], in [5] and in test [6] was inactive. Moreover, the outcome in test [7], in [8], in test [9], in test [10], in test [11] and in [12] was inactive. Further, the compound was classed as inactive in test [13], in test [14], in test [15], in [16], in [17] and in test [18].

Turning to `CCCCCCC1CCC(=O)O1` (stereo unspecified), the outcome in test [1], in test [2], in test [3], in [4], in [5] and in test [7] was inactive. In addition, the compound was classed as inactive in [8], in test [9], in [10], in [19], in [11] and in test [12]. In addition, the compound was classed as inactive in [13], in test [14], in test [15], in [16], in [17] and in test [18].

As to `Sc1nc2ccccc2s1`, the compound was called inactive in [1], in test [2], in test [3], in [20], in test [5] and in [6]. The call in [7], in [9], in test [10], in [19], in test [11] and in test [12] was inactive. The call in [13], in [15], in test [16], in [17] and in test [18] was inactive. In addition, the AC50 in test [8] was 19.3 µM (active).

As to `CNC[C@H](O)[C@@H](O)[C@H](O)[C@H](O)CO`, the compound was classed as inactive in test [1], in [2], in test [3], in [5], in test [6] and in test [8]. Moreover, the compound was called inactive in test [9], in test [10], in test [19], in [11], in test [12] and in test [13]. Moreover, the result in [15], in test [17] and in [18] was inactive.

As for `OCCOCCOCCOCCOCCO`, the compound was classed as inactive in [1], in [2], in test [20], in [4], in test [5] and in test [7]. Moreover, the outcome in [8], in test [9], in [10], in test [11], in [12] and in test [13] was inactive. Besides, the outcome in test [14], in test [15], in test [17] and in test [18] was inactive.

`O=C(O)/C=C\C(=O)O`: the outcome in test [1], in test [3], in test [5], in test [6], in test [7] and in [8] was inactive. For the same compound, the call in test [9], in test [10], in test [19], in [11], in test [12] and in test [13] was inactive. For the same compound, the compound was classed as inactive in [14], in [15] and in [17].

Turning to `CCCC[N+]1(C)CCCC1`, the compound was called inactive in [1], in [2], in test [20], in [4], in [5] and in test [6]. The call in test [7], in test [8], in [9], in test [19], in test [11] and in [12] was inactive. Further, the outcome in test [13], in test [14], in test [15] and in test [17] was inactive.

For the origin of these results see PubChem BioAssay (EPA / NIEHS).
